Records with an inconclusive call do not appear. Where a call stands in place of a potency, no number is given. Activity calls are given as the source filed them. The call rests on the fitted dose curve; in most records, active means well fitted cell-killing curve with a large enough effect; inconclusive means small, poorly fitted or top-dose-only effect; inactive means flat fitted curve, though single readings scatter.
Potency means the concentration at half of the fitted maximal effect.

The assay can be described thus: Cell Viability - LYMP2-024 (AID 988). Further: nearly all actives have a fitted effect of over 60% in size. As to conditions: LYMP2-024 lymphoblastoid cell viability; series mostly up to 92.2 µM. An excerpt: NIH Chemical Genomics Center [NCGC]
NIH Molecular Libraries Screening Centers Network [MLSCN]
National Institutes of Environmental Health Sciences [NIEHS]
National Toxicology Program [NTP]
We have developed a 1536-well cell-based assay for quantitative high throughput screening (qHTS) against a number of cell lines to determine in vitro cytotoxicity of small molecules. This particular assay uses a human lymphoblastoid cell line (LYMP2-024) purchased from Coriell Institute for Medical Research.
NCGC Assay Protocol Summary:
The CellTiter-Glo luminescent cell viability assay (Promega) is a homogeneous method to measure the number of viable cells in culture. The end point readout of this assay is based on quantitation of intracellular ATP, an indicator of metabolic activity, using the luciferase reaction. Luciferase catalyzes the oxidation of beetle Luciferin to oxyluciferin and light in the presence of ATP. The luminescent signal is proportional to amount of ATP present.
Using the CellTiter-Glo luminescent cell viability assay, the amount of cellular ATP was measured in the lymphoblastoid cell line with complete culture medium following compound treatment for 24 hours. The assay was performed in opaque white Kalypsys 1536-well plates. In the screen, tetraoctylammonium bromide was used as positive control. Library compounds were measured for their ability to cause acute toxicity in the cell line, as reflected by a decrease in intracellular ATP levels, in a concentration-dependent manner. […] AC50 values were determined from concentration-response data modeled with the standard Hill equation.
qHTS protocol for CellTiter Glo lymphoblastoid cellular assay
[Step] [Parameter] [Value] [Description]
1. Reagent; 5 uL; 2500 lymphoblastoid cells/well
2. Time; 5 hr; 37 C incubation
4. Controls; 23 nL; Tetraoctylammonium bromide 6.4pM to 92 uM
5. Time; 24 hr; 37 C incubation
6. Reagent; 5 uL; CellTiter Glo reagent
7. Time; 30 min; Room Temperature
8. Detection; Luminescence; Viewlux plate reader
Keywords: cell viability, cytotoxicity, lymphoblastoid cell line, luminescence, NTPHTS, NTPHTS_NCGC, NIEHS, DSSTox, MLSMR, MLSCN, NIH Roadmap, qHTS, NCGC
In the case of `C=CC1CO1` (stereo not given), the Potency result is “inactive”.

`N=C1C=CC(=C(c2ccc(N)cc2)c2ccc(N)cc2)C=C1`: the Potency is 7.94 µM (active).

As for `Oc1cc2c(cc1O)[C@H]1c3ccc(O)c(O)c3OC[C@@]1(O)C2`, the Potency was 25.1 µM (active).

`CCOc1ccc2nc(N)sc2c1`: the Potency result is “inactive”.

In the case of `Brc1ccc(-c2ccccc2)cc1`, the Potency entry was “inactive”.

For the compound `c1ccc2ncccc2c1`, the Potency entry was “inactive”.

On to `Cc1cc2nc(N)sc2cc1C`, for which the Potency entry is “inactive”.

In the case of `CCCCC(CC)COC(=O)COc1ccc(Cl)cc1Cl` (stereo not given), the Potency entry was “inactive”.

In the case of `COc1ccc(C)cc1N`, the Potency result is “inactive”.

`CCCCOC(=O)COc1ccc(Cl)cc1Cl`: the Potency entry was “inactive”.

Regarding `CC(C)S`, the Potency entry was “inactive”.

Take `Cc1ccc(C(=O)O)cc1[N+](=O)[O-]`: the Potency entry is “inactive”.

For `O=C(Cl)c1ccc([N+](=O)[O-])cc1`, the Potency result is “inactive”.

With `CC(CCC(=O)O)(c1ccc(O)cc1)c1ccc(O)cc1`, the Potency entry was “inactive”.

On to `O=C1OC(=O)c2ccccc21`, for which the Potency result was “inactive”.

`CCCCCCc1ccc(-c2ccc(C#N)cc2)cc1`: the Potency entry was “inactive”.

On to `c1ccncc1`, for which the Potency entry is “inactive”.

For `C/C=C/C=C/C=O`, the Potency is 25.1 µM (active).

As to `O=C(O)c1ccc([N+](=O)[O-])cc1`, the Potency entry was “inactive”.

Take `c1ccc(Nc2cccc3ccccc23)cc1`: the Potency result is “inactive”.

In the case of `C/C(Cl)=C/CCl`, the Potency result was “inactive”.

Turning to `NC(=O)Nc1nc2ccccc2[nH]1`, the Potency entry is “inactive”.

For `c1ccc(SCCSc2ccccc2)cc1`, the Potency result is “inactive”.

For the compound `CCCCCCN`, the Potency result was “inactive”.

On to `OC1CCCCC1`, for which the Potency entry is “inactive”.

Take `CCCC(=O)OC(=O)CCC`: the Potency entry is “inactive”.

For `CCC(Cl)CC(Cl)C(Cl)C(Cl)C(Cl)C(C)Cl` (stereo not given), the Potency entry was “inactive”.

For `Nc1ccc(N=Nc2ccccc2)c(N)c1`, the Potency entry is “inactive”.

For the compound `COc1ccc(C(=O)Nc2ccccc2)cc1[N+](=O)[O-]`, the Potency result was “inactive”.

In the case of `Oc1c(Cl)cc(Cl)c(Cl)c1Cl`, the Potency entry was “inactive”.

As to `CCCCCCCC/C=C\CCCCCCCC(=O)N(CCO)CCO`, the Potency result was “inactive”.

With `O=c1[nH]ncc2ccccc12`, the Potency entry is “inactive”.

With `Cc1ccc(O)c(N)c1`, the Potency is 39.8 µM (active).

As to `CC(=O)OCc1ccc2c(c1)OCO2`, the Potency result was “inactive”.

`CCNC(=S)NCC`: the Potency entry is “inactive”.

With `C/C=C1/C(=O)C[C@H]2[C@@H]3CCC4=CC(=O)CC[C@]4(C)[C@H]3CC[C@]12C`, the Potency was 39.8 µM (active).

Regarding `O=[N+]([O-])c1ccccc1Nc1ccccc1`, the Potency entry is “inactive”.

With `Cc1ccc2ccc3cccc4ccc1c2c34`, the Potency result was “inactive”.

In the case of `CC(=O)OC1CC(C)OC(C)O1` (stereo not given), the Potency entry was “inactive”.

Take `c1ccc2c(c1)ccc1ccccc12`: the Potency entry is “inactive”.
